{"source": "the supplement of paper PMC10105736", "experiment_in_all_cases": "MAPPIT interaction score (arbitrary units); higher = stronger binary interaction signal, active = hit call of the paper", "key": {"[1]": {"target": "CG10483", "conditions": "MAPPIT configuration: N-N; pair source set: DPIM;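 active = MAPPIT score above the 99th percentile of random reference set scores in the same batch; inactive = at or below it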"}, "[2]": {"target": "CG4847", "conditions": "MAPPIT configuration: N-N; pair source set: DPIM"}, "[3]": {"target": "twin", "conditions": "MAPPIT configuration: N-N; pair source set: DPIM"}, "[4]": {"target": "CG10510", "conditions": "MAPPIT configuration: N-N; pair source set: Finley_Y2H"}, "[5]": {"target": "CG31111", "conditions": "MAPPIT configuration: N-N; pair source set: DPIM"}, "[6]": {"target": "CkIIbeta"}, "[7]": {"target": "Pkc98E", "conditions": "MAPPIT configuration: N-N; pair source set: Finley_Y2H"}, "[8]": {"target": "CG10616", "conditions": "MAPPIT configuration: N-N; pair source set: Finley_Y2H"}, "[9]": {"target": "CG10841", "conditions": "MAPPIT configuration: N-N; pair source set: screen_2"}, "[10]": {"target": "CG10874", "conditions": "MAPPIT configuration: N-N; pair source set: Lit-BS-16"}, "[11]": {"target": "RpL38", "conditions": "MAPPIT configuration: N-N; pair source set: Curagen_high_conf"}, "[12]": {"target": "bond", "conditions": "MAPPIT configuration: N-N; pair source set: Curagen_low_conf"}, "[13]": {"target": "CG10918", "conditions": "MAPPIT configuration: N-N; pair source set: Finley_Y2H"}, "[14]": {"target": "CG11149", "conditions": "pair source set: RRS"}, "[15]": {"target": "CG14323", "conditions": "MAPPIT configuration: N-N; pair source set: RRS"}, "[16]": {"target": "CG34268", "conditions": "MAPPIT configuration: N-N; pair source set: RRS"}}}
{"binder": "CG1785 (protein) MTAVEPATKKKRISKKNKSAWRKTDIQDVEQFLEDQRQEERVGTFADKQDEDLFVVDSSLPKTKATVLSVKQKRKLNAKKPMRSYQALENTSKVQDPIAKRNHVRQKKNGRNIELEVCNPTKPRHRQANSDRAQYYVKLEQRLADKKNKKLDVEKDIWQEVDFRDEIPGLKDEKGWISRELALHTAGNIGKKVVKTHASLHHKTTKAKKFELPHPGMSYNPAPEDHQALIDQVVEREEGIIKKEQHLKRVTTSMFSKVTPEERDRRRLNEMSQGMDEEEGSELDEDVQTNGKKKEDDDEKPYHTINAPVENKKKSKQARRNELKQKELARQTELKRKLKQQTADLIRIKSIRHELDDEEEDLNDLKKRRKQRAEKAKFEPKRLGRHKFEEPDLDVNLPEDIAGNLRNVKTESSLLKDRFHTLQRNNMLPTTKLVSRKKSKVKRFERNSHKEPGVSYNDLKERRRAAAAAAKATANIKI", "values": [{"measurement": "MAPPIT interaction score", "setting": "[1]", "value": "0.068 (inactive)"}, {"measurement": "MAPPIT interaction score", "setting": "[2]", "value": "0.0294 (inactive)"}, {"measurement": "MAPPIT interaction score", "setting": "[3]", "value": "-0.15 (inactive)"}]}
{"binder": "CkIIalpha (protein) MTLPSAARVYTDVNAHKPDEYWDYENYVVDWGNQDDYQLVRKLGRGKYSEVFEAINITTTEKCVVKILKPVKKKKIKREIKILENLRGGTNIITLLAVVKDPVSRTPALIFEHVNNTDFKQLYQTLTDYEIRYYLFELLKALDYCHSMGIMHRDVKPHNVMIDHENRKLRLIDWGLAEFYHPGQEYNVRVASRYFKGPELLVDYQMYDYSLDMWSLGCMLASMIFRKEPFFHGHDNYDQLVRIAKVLGTEELYAYLDKYNIDLDPRFHDILQRHSRKRWERFVHSDNQHLVSPEALDFLDKLLRYDHVDRLTAREAMAHPYFLPIVNGQMNPNNQQ", "values": [{"measurement": "MAPPIT interaction score", "setting": "[4]", "value": "0.0158 (inactive)"}, {"measurement": "MAPPIT interaction score", "setting": "[5]", "value": "0.429 (inactive)"}, {"measurement": "MAPPIT interaction score", "setting": "[6]; MAPPIT configuration: N-C, pair source set: Lit-BM-16", "value": "3.22 (inactive)"}, {"measurement": "MAPPIT interaction score", "setting": "[6]; MAPPIT configuration: N-N, pair source set: Lit-BM-16", "value": "4.3 (active)"}, {"measurement": "MAPPIT interaction score", "setting": "[6]; MAPPIT configuration: N-N, pair source set: screen_1", "value": "4.3 (active)"}, {"measurement": "MAPPIT interaction score", "setting": "[7]", "value": "0.257 (inactive)"}]}
{"binder": "wbl (protein) MMHILVTLLLVAIHSIPTTWAVTCTGCVDLDELSFEKTVERFPYSVVKFDIAYPYGEKHEAFTAFSKSAHKATKDLLIATVGVKDYGELENKALGDRYKVDDKNFPSIFLFKGNADEYVQLPSHVDVTLDNLKAFVSANTPLYIGRDGCIKEFNEVLKNYANIPDAEQLKLIEKLQAKQEQLTDPEQQQNARAYLIYMRKIHEVGYDFLEEETKRLLRLKAGKVTEAKKEELLRKLNILEVFRVHKVTKTAPEKEEL", "values": [{"measurement": "MAPPIT interaction score", "setting": "[8]", "value": "-0.151 (inactive)"}]}
{"binder": "mxt (protein) MAHTHLGRAVKNIEAPRPLKTQSRSSLKNSYLVIEELIQLIDNVTVGLQSCNTTPESITLLLHNLRVHGPQLEAVSKDTLDRAFVVFRNASQDERLNITTRLKLLELIELRAKSWDNDDTIAYYKSKQQISNVELPSEYQYDAGVQPGAFSTSPTFGVSGGVGGVNDGAAAAAAAVFNAASAAAAAQAAAIAAVGTSNQQHMLLPPGEVIRNSGKFPKPTKIPGKTYCKDEVVIRNADSGKVMGIKGRRVHMIEELSETIISFQRVNPGAKERLVQITGPAEDKINYAKQLMEDTIRRNASPVRLEPAPAVGGSCSSLNSSNSDDAIVQPRTPTGSSLANRLSFNSAQNFMTATAAAQQISQQMHHQTHHLQHQQQQQVAAVAAAAAAAAHAQATAAAGKVLRPNQQLLMHSYSTNDASVGEYKFTVNVGQHLIKITGDCCELVRVAKLVLDDYFSSSEFLASIEAGAAFDGTSLVTTPSTPLPGAGPPQFWLPGTDSGIGLNCVVSSSANNNGEGDDEVFAEPSNGGSSTSNQNGLARSRRSHFSRKESTPETKGAREKGDLDDLAGTNSLKSNASRVSYDIEHLLYYSMSPHSWTLPTDWQKMQETAPSILRNKDLQDESQRFDGDKYLASIKTAAKRDIVAADEVETLDE", "values": [{"measurement": "MAPPIT interaction score", "setting": "[9]", "value": "0.671 (inactive)"}]}
{"binder": "gus (protein) MGQKISGGVKTVSRNDSQSTFKPIIPRELQADFVKPARIDILLDMPPASRDLQLKHSWNSEDRSLNIFVKEDDKLTFHRHPVAQSTDCIRGKVGLTKGLHIWEIYWPTRQRGTHAVVGVCTADAPLHSVGYQSLVGSTEQSWGWDLGRNKLYHDSKNCAGVTYPAILKNDEAFLVPDKFLVALDMDEGTLSFIVDQQYLGIAFRGLRGKKLYPIVSAVWGHCEITMRYIGGLDPEPLPLMDLCRRTIRQKIGRTNLEEHIQQLQLPLSMKTYLLYKNRR", "values": [{"measurement": "MAPPIT interaction score", "setting": "[10]", "value": "0.809 (inactive)"}, {"measurement": "MAPPIT interaction score", "setting": "[11]", "value": "0.363 (inactive)"}, {"measurement": "MAPPIT interaction score", "setting": "[12]", "value": "0.0719 (inactive)"}]}
{"binder": "Fer2LCH (protein) MKFFVALALFACLGSLALAKDDEYCQNTVITACSTSAFSANSICNARFAGIDHIEPEIQSYINANLAKSYDYLLLATHFNSYQKNRPGFQKLYQGLSDRSFEDSIALIKQVTRRGGIVDFNTRHESSGSVSTKRGTLEVDELHSLALALDTEKQLATGATHVHSRATHATDAERDPELAHYFEENFLGKQAESVRKLSGYANDLAKLMKVPDPSLSVYLFDEYLQKQ", "values": [{"measurement": "MAPPIT interaction score", "setting": "[13]", "value": "0.0432 (inactive)"}]}
{"binder": "wuho (protein) MCTTISFAEPEIVLGHGRRVLFVNPDDLQIFKEIELPPDLGLKGHTSQSQESCTAAAAASTATAASGQAPGGKEQQLANQPEEGGTSASASGLGCATSTSVQNVAYSPDGQLLAVTTSGKQKALLLYRSRPENARLLSARPLARASSALRFCSDSSSILVTDKTGDCYQYDCVEVEAPPRLLLGHLSVVYDILWSEDQQHIITCDRDDKIRVTNYPATFDIHSYCLGHREFVSGLALLTEQHIASASGDKTLRVWNYIQGKELLQHELPAPAVRLLVRQLEPEKVFQAAVLFYEHVDALGLYRLERSSDDTWSVTATQLVCAEAGSWSISNFTLTSDRIYITGAENERLSLRVYDIATGQPASSGVPEGWLKMVLDGLGANEEGAPPFIPEDLSVWFKKRFDNVSDYLERKKRRIEEQQQQKCG", "values": [{"measurement": "MAPPIT interaction score", "setting": "[14]; MAPPIT configuration: N-C", "value": "0.206 (inactive)"}, {"measurement": "MAPPIT interaction score", "setting": "[14]; MAPPIT configuration: N-N", "value": "-0.175 (inactive)"}, {"measurement": "MAPPIT interaction score", "setting": "[15]", "value": "0.00913 (inactive)"}, {"measurement": "MAPPIT interaction score", "setting": "[16]", "value": "0.0545 (inactive)"}]}
